The source of these data is PubChem BioAssay.

A number with no mark means an inactive call. No rule for the calls is given here.

Sequence of Lethal factor (Bacillus anthracis) (P15917 whole entry, looked up): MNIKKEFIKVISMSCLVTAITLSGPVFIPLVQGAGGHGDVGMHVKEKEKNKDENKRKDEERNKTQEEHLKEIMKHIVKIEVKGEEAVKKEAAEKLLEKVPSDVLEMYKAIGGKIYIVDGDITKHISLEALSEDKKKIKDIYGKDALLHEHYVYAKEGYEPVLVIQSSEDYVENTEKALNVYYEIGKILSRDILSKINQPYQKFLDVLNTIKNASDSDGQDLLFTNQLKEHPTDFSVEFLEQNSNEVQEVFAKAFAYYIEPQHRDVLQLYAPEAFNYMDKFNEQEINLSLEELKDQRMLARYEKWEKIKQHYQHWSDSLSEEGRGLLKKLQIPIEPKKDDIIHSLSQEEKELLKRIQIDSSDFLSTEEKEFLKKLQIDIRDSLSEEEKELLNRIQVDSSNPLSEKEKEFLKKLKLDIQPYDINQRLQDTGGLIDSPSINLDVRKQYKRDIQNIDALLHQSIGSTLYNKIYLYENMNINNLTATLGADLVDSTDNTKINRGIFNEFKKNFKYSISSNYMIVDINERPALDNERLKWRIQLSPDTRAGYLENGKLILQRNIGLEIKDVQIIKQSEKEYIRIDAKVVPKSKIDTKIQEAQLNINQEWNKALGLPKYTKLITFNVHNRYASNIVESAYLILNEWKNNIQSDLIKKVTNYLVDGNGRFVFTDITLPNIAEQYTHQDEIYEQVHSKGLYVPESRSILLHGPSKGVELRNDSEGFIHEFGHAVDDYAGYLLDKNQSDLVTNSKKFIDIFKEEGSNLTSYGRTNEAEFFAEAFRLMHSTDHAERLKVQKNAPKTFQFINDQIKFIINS

This assay concerns the target Lethal factor (Bacillus anthracis) (UniProt P15917). As to the kind of experiment: Bacillus anthracis lethal factor inhibition, microsphere flow cytometry protease assay, validation at 10 µM (AID 588461). The note with it: multiplex microsphere protease cleavage assay, hits give high values. (In general: In flow cytometry, cells or beads pass a laser one at a time.)
On to `O=C(CCCN1C(=O)/C(=C\c2cccc(Br)c2)SC1=S)Nc1cccnc1`, for which the inhibition (in general, the change of the read-out against control, counted positive when it falls) is 2.4%.

On to `CN(C)C(=O)C12CCC(C)(c3nc4ccccc4nc31)C2(C)C` (stereo unspecified), for which the inhibition was 1.8%.

In the case of `CN(C)CCC=C1c2ccccc2CCc2ccccc21`, the inhibition was 0.7%.

With `COc1ccc(C2C3C(C)=NN=C3CC(C)(O)C2C(C)=O)cc1` (stereo unspecified), the inhibition is 4%.

As to `CC(C)COc1ccc(Cc2cnc(N)nc2N)cc1`, the inhibition was 1.9%.

As for `CCn1c(O)c(/C=C2\C=Nc3ccccc32)sc1=O`, the inhibition was -0.8%.

On to `CN1CCN(CC/C=C2/c3ccccc3Sc3ccc(S(=O)(=O)N(C)C)cc32)CC1`, for which the inhibition is 0%.

Consider `Oc1ccc(COCc2ccccc2)c2cccnc12`, for which the inhibition is -3.1%.

For `COc1ccc(C(=O)N2c3cc4c(cc3C(C)=CC2(C)C)OCO4)cc1`, the inhibition is 4%.

In the case of `COc1ccc2cc(CCC(C)=O)ccc2c1`, the inhibition is 6.3%.

With `COc1cc(C)nc(-n2nc(C)cc2OC)n1`, the inhibition was -4.9%.

On to `Cc1[nH]c2ccccc2c1/C=C/c1nc2ccccc2c(=O)n1CCO`, for which the inhibition is 0.2%.

Regarding `Nc1nc(Cl)nc2c1ncn2[C@H]1C[C@H](O)[C@@H](CO)O1`, the inhibition is -19.4%.

As for `O=C(/C=C/c1ccc2c(c1)OCO2)c1ccccn1`, the inhibition is -2.8%.

`C#CCN1C(=O)C(O)(CC(=O)c2ccc(OC)c(OC)c2)c2ccccc21` (stereo unspecified): the inhibition is 2%.

Consider `Cc1ccc(P(=O)(CSC(=N)N)c2ccc(C)cc2)cc1`, for which the inhibition was -7.5%.

Regarding `CCOC(=O)C(=O)N1CCN(c2ccccc2OC)CC1`, the inhibition was -4.9%.

For the compound `O=C(c1cccc2ccccc12)C1CCCN(C(=O)CCN2CCCO2)C1` (stereo unspecified), the inhibition was 2.5%.

`Cc1cc(=O)oc2c(CN(C)Cc3ccccc3)c(O)ccc12`: the inhibition is -3.4%.

In the case of `Cc1ncoc1C(=O)N1CCCC(C(=O)c2ccc(-c3ccccc3)c(F)c2)C1` (stereo unspecified), the inhibition was -5.3%.

On to `CN1CCN(C2=Nc3cc(Cl)ccc3Nc3ccccc32)CC1`, for which the inhibition is -6.6%.

With `NC(=O)N1c2ccccc2CC(=O)c2ccccc21`, the inhibition is 0.4%.

Take `Cc1cc(/C=N/O)c(C)n1-c1ccc(Br)cc1`: the inhibition is 0.9%.

On to `OCCN(CCO)c1nc(N2CCCCC2)c2nc(N(CCO)CCO)nc(N3CCCCC3)c2n1`, for which the inhibition is 8.5%.

On to `O=C(O)COc1ccc2occ(C(=O)c3ccccc3)c2c1`, for which the inhibition was 4.6%.

For the compound `C[C@]12CC[C@H]3C(=CCc4cc(O)ccc43)[C@@H]1CCC2=O`, the inhibition is 2.9%.

Regarding `Cn1c(=O)c2c(ncn2CCO)n(C)c1=O`, the inhibition was 1.7%.

Turning to `NS(=O)(=O)c1cc(C2(O)NC(=O)c3ccccc32)ccc1Cl` (stereo unspecified), the inhibition was -7.1%.

For `COc1ccc(C2NC(=O)c3ccccc3N2)cc1OC` (stereo unspecified), the inhibition is -2.9%.

Turning to `O=C(c1ccc([N+](=O)[O-])cc1)N1CCSC1c1ccccc1Cl` (stereo unspecified), the inhibition is -1.3%.

With `Cc1cccc(N2CCN(C(=S)c3ccccc3)CC2)c1`, the inhibition is -2.9%.
